Screening results as filed in PubChem.
Shiga toxin inh: A qHTS for Small Molecule Inhibitors of Shiga Toxin; Vero cells, Shiga toxin protein synthesis inhibition reporter; inhibition, % at 38.7 µM; actives 9.2% (n = 290,000); AID 2315, 2010; in the data active = inhibition mostly above about 28%, no sharp cut-off; inactive = mostly below about 43%; also: 0% is about no effect
FMDV inh: High Throughput Screening for Foot and Mouth Disease Virus Antivirals; FMDV antiviral cell-based qHTS; Potency, µM (top dose mostly 57.9 µM), without a hit: at the highest dose activity change, negative = inhibition, usual class: inhibitors; actives 1.2% (n = 410,000); calls by dose curve; tested in HEK293T cells; also: read-out not given here; potency is read from the fitted curve at half-maximal effect; % is scaled to controls: 0 for no effect and ±100 for the full control effect; nearly all actives have a fitted effect of over 45% in size
Sm TGR block: qHTS Assay for the Inhibitors of Schistosoma Mansoni Peroxiredoxins; AID 485364, 2010; Potency, µM (series often up to 114 µM), for inactives: top-dose activity change, negative = inhibition, hits mostly inhibitors; purified TGR, DTNB reduction, TNB absorbance 405 nm; actives 3% (n = 360,000); Schistosoma mansoni thioredoxin glutathione reductase (TGR), Q962Y6; active = well fitted inhibition curve with a large enough effect; inconclusive = small, poorly fitted or top-dose-only effect; inactive = no such curve, though single readings can be large or run the other way; also: potency is read from the fitted curve at half-maximal effect; % is scaled to controls: 0 for no effect and ±100 for the full control effect; nearly all actives have a fitted effect of over 60% in size
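Kinetic colorimetric format: TGR-catalysed, NADPH-driven DTNB reduction monitored via TNB absorbance. Enzyme dispensed at 20 nM; compound exposure 15 min at room temperature before reaction start.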
CHX counter: Cycloheximide Counterscreen for Small Molecule Inhibitors of Shiga Toxin | actives 12% (n = 300,000) | max response, % | cell reporter, cycloheximide protein synthesis inhibition counterscreen; in the data active = max response mostly above about 13%, no sharp cut-off; inactive = mostly below about 14%; also: read at 38.3 µM for the half of the compounds with a filed dose; 0% is about no effect
* marks the source's active call; other numbers are inactive results; ? = inconclusive; nt = not tested or not shown; + = active, no number; [ ] = remark or other dose. Rows were chosen to be rich in hits. Some 12% of all compounds tested hit in one or more screens of this group.

SMILES	Shiga toxin inh	FMDV inh	Sm TGR block	CHX counter
COc1ccccc1N1CCN(C(=O)Cn2c(=O)n3nc(-c4cccc(C)c4)nc3c3ccccc32)CC1	nt	-7.7%	2.6%	nt
CSc1cccc(NC(=S)N2CCCN(Cc3ccccc3F)C2)c1	-5.7	2.1%	10.6%	-1.8
COc1ccc(NC(=O)CCc2nc(C3=CCN(Cc4cccc(Cl)c4)CC3)no2)cc1OC	nt	31.6µM*	-31.2%	nt
CCOc1ccc2nc(SCC(=O)NCc3ccc(OC)cc3)[nH]c2c1	63.4*	-2.3%	1.4%	21.2
Cc1cccc(C(=O)Nc2ccc(-c3nc4ccccc4s3)cc2Cl)c1	nt	19.7%	9.3%	nt
CN1/C(=C\C(=S)NC(=O)c2ccccc2Cl)C(C)(C)c2ccccc21	40.2	-14.1%	-2.7%	-2.6
CC(=O)Nc1cccc(/C(C)=N/NC(N)=S)c1	-9.5	10.7%	-4.1%	7.7
NNC(=O)c1ccc(COc2cccc3cccnc23)cc1	74.8	9.6%	0.4%	32.1*
CCCC[C@@H]1CCCO[C@@](C(=O)NCc2ccc(S(C)(=O)=O)cc2)(C(F)(F)F)C1	14.7	nt	nt	-4.8
CC(=O)Nc1ccccc1NC(=O)C/C(C)=N/NC(=O)c1ccncc1	-3.0	-17.4%	nt	11.6
Cc1cc(Br)c(NC(=O)CCl)c(Br)c1	-2.1	?	31.6µM*	2.8
CCC(=O)c1ccc(N2CCCCCC2)c(F)c1	54.1*	45.4%	-13.7%	35.0*
CCCCOC(=O)c1ccc(NC(=O)c2nn(C)cc2Br)cc1	79.4*	-4.4%	4.0%	29.9*
CN1CCC(=NNC(=O)C(=O)Nc2cccc(Br)c2)CC1	12.7	11.8%	-8.6%	0.6
COc1ccc(NC(=O)Cn2nnc(-c3nc(-c4ccncc4)no3)c2N)cc1OC	nt	-8.2%	-2.5%	nt
O=C(NCc1nnc(SCC(=O)N2CCc3ccccc32)o1)c1ccco1	-19.6	-25.6%	2.9%	-6.6
O=c1[nH]n(CC2COC3(CCCCC3)O2)c(=O)c2ccccc12 (stereo not given)	43.4*	nt	-0.7%	32.7*
O=C1CCCN1CCC(=O)N1CCCC(CO)(Cc2ccccc2)C1 (stereo not given)	73.6*	26.6%	0.3%	54.8*
Cc1cc(C)c(NC(=O)CCn2c(=O)c3cccn3c3cccnc32)c(C)c1	nt	-4.8%	0.4%	nt
O=C(c1cc(-c2cccc(Cl)c2)on1)N1CCCC1	71.3*	33.3%	-23.7%	17.9*
Cc1nn2c(-c3ccccc3)ccnc2c1-c1ccccc1	94.4*	-31.0%	2.1%	48.7*
Cc1nnsc1C(=O)Oc1ccc(C#N)cc1	nt	5.5%	15.8µM*	nt
CCOC(=O)N1CCN(C(=O)CCSc2ccc(Cl)cc2)CC1	17.7	27.1%	0.6%	12.6
COc1ccccc1C1CN(CCNC(=O)c2ccc3c(c2)OCCO3)Cc2ccccc2O1 (stereo not given)	nt	-4.6%	nt	nt
O=C(c1ccc(-c2ccccc2Cl)o1)N1CCC1	nt	12.4%	-12.9%	nt
SMILES	Shiga toxin inh	FMDV inh	Sm TGR block	CHX counter
O=C1C=C(Nc2ccc(O)cc2)C(=O)c2ccccc21	68.0*	10.1%	?	44.4*
COc1ccccc1-c1noc(-c2ccccc2C(=O)NCc2ccco2)n1	30.5	-0.1%	nt	14.0*
CC(C)C(=O)N1CCN(c2ccc(NC(=O)COc3ccccc3[N+](=O)[O-])cc2)CC1	25.2	15.8µM*	nt	1.3
COc1ccc(NC(=O)CCn2nnc(-c3ccc(C)cc3)n2)cc1OC	-3.5	-21.2%	-23.5%	-2.2
Cc1ccc(NC(=O)COC(=O)c2ccc([N+](=O)[O-])s2)c(C)c1	-14.3	-18.4%	-1.3%	-1.2
C=CCNc1ncnc2c1[nH]c1ccc(Cl)cc12	81.5*	?	-19.8%	36.8*
Cc1ccc(NC(=S)NCc2ccccc2)c(C)c1	63.7	26.5%	44.2%	10.0*
Cc1ccc(C(=O)Nc2ccc(N3CCCC3)cc2)cc1	68.8*	0.0%	-0.1%	26.0*
Cc1ccc(C)c(-c2[nH]c3c(c2-c2c(-n4cccc4)n(C)c(=O)[nH]c2=O)c(=O)[nH]c(=O)n3C)c1	nt	-17.6%	-6.6%	nt
c1ccc(Nc2ncncc2-c2ccc3c(c2)OCO3)cc1	nt	-18.7%	nt	nt
Cn1c(=O)c(-c2cc(Br)ccc2N)nc2ccccc21	60.1	46.7%	-23.7%	32.9*
CCc1ccc(C(=O)Nc2ccc3c(c2)n(C)c(=O)n3C)cc1	nt	76.2%	-28.3%	12.0*
Cc1nc2cc(-c3ccccc3)nn2c(N)c1-c1ccccc1	nt	-17.8%	-1.9%	nt
CCOC(=O)c1c(C)[nH]c(C2=NNC(=Nc3ccc(OCC)cc3)SC2)c1C	3.6	6.0%	-16.3%	12.6*
COCC(=O)Nc1ccccc1-c1ccccc1	-8.5	-1.9%	6.4%	-0.9
CC1CCN(C(=S)NC(=O)c2ccco2)CC1	50.0	-10.3%	0.0%	33.1*
COc1cc(NC(=O)c2cc(OC)c(OC)c(OC)c2)ccc1NC(=O)c1cccs1	-42.1	-17.8%	8.4%	0.6
CC(=O)Nc1ccc(-n2cc3c(c2-c2ccc(C)cc2)c(=O)n(C)c(=O)n3C)cc1	nt	0.0%	7.1%	nt
Cn1cccc1C(=O)N1CCC2(CCCN(c3cccc(-c4ccccc4)c3)C2)CC1	nt	-9.6%	nt	nt
O=C(OCc1ccccc1)N1CCOCCN(C(=O)OCc2ccccc2)CCOCC1	1.4	-23.5%	13.7%	-1.7
CC(Sc1nnc(-c2cccnc2)n1-c1ccccc1)C(=O)NCc1ccc2c(c1)OCO2 (stereo not given)	76.4*	nt	2.0%	39.6*
CCC(=O)N1CCN(CCN=CC2=C(O)CC(C)(C)CC2=O)CC1	-15.2	-13.8%	44.7µM*	1.5
Nc1ccccc1SC1CC(=O)N(c2ccc(Cl)c(Cl)c2)C1=O (stereo not given)	-9.8	-24.8%	4.9%	-2.0
CC(C)c1cnc2c(c1SCc1cccc(C(F)(F)F)c1)c(=O)n(C)c(=O)n2C	nt	?	-3.8%	nt
CCN(CCCNC(=O)c1nn(-c2ccc(C)cc2)c(=O)c2c1c1ccccc1n2C)c1ccccc1	nt	0.0%	-2.1%	nt
SMILES	Shiga toxin inh	FMDV inh	Sm TGR block	CHX counter
COc1ccc(CC(C#N)(CO)c2nc3ccccc3[nH]2)cc1 (stereo not given)	12.8	16.1%	0.5%	8.0
CCOc1ccc(NC(=O)Cn2nnc(C(=O)NCCc3ccc(OC)c(OC)c3)c2N)cc1	-7.1	-15.1%	-1.7%	-2.3
CCOc1ccc2nc(N3CCCC(C(=O)Nc4ccc(CC)cc4)C3)sc2c1 (stereo not given)	nt	13.5%	2.9%	nt
Cc1ccccc1NC(=O)c1ccc2nc(N3CCOCC3)sc2c1	38.1*	-13.9%	1.4%	27.9*
O=C(C1Cc2ccccc2CN1S(=O)(=O)c1ccc(F)cc1)N1CCCCC1 (stereo not given)	13.9	0.0%	0.9%	-2.1
CCCCCOc1ccc(Cn2c(=O)oc3ccc(C)cc32)cc1OC	nt	-23.3%	-3.6%	nt
COc1ccc(/C=C2\C(=O)N(c3c(Cl)cc(Cl)cc3Cl)N=C2NC(=O)c2cccc([N+](=O)[O-])c2)cc1	-14.7	11.2µM*	-20.4%	-0.9
Cc1nc2cc(NC(=O)NCc3ccc4c(c3)OCO4)ccc2o1	2.1	nt	2.2%	-1.0
